# In PubChem BioAssay AID739 (SRMLSC, 2007):
# Out of some 98,000 compounds screened, about 880 (0.9%) were called active. This excerpt belongs to a sample that is enriched for actives. Values without a mark were called inactive. Rule as the data show it: active = inhibition above about 30%; inactive = the rest.
# Test: phenotypic screen on post-Golgi transport, primary screen (AID 739);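 also: yeast cells grown in 1536-well plates; yeast grown about 18 h at 30C before absorbance read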
# Details: post-Golgi transport phenotypic cell assay; at 10 µM; active compounds read high
row,Structure (SMILES),inhibition
1,c1ccc2c(CSCc3nc4ccccc4[nH]3)cccc2c1,4.1%
2,COCCNS(=O)(=O)c1cc(Br)ccc1OC,8.12%
3,N#Cc1nc(Cc2ccccc2)oc1NCCc1ccccc1,18.8%
4,O=C(Nc1nnc(CCOCCOCCc2nnc(NC(=O)c3ccco3)s2)s1)c1ccco1,-30.3%
5,COc1cccc(OCC(O)CN2CCN(CCO)CC2)c1 (configuration not stated),3.01%
6,CC1=CC(C)(C)N(C(=O)CSc2nccn2C)c2cc(C)ccc21,5.13%
7,CC(=O)c1ccc(Cc2ncc(C(F)(F)F)cc2Cl)s1,6.38%
8,CCOC(=O)c1cc2c(ccn2C)n1CC(=O)N1CCC(C)CC1,1.25%
9,COc1ccccc1CSc1nc2ccccc2[nH]1,1.93%
10,COc1ccc(C(=O)Nc2ncc3c(n2)-c2ccccc2CC3)cc1,16.5%
11,Cn1cc(S(=O)(=O)N2CCN(c3ccc(F)cc3)CC2)c(=O)n(C)c1=O,-6.58%
12,COc1ccc(C(CNC(=O)c2cccnc2SC)N2CCOCC2)cc1 (configuration not stated),-3.85%
13,CC(=O)Nc1ccccc1C(=O)C(=O)Nc1ccc(F)cc1,-1%
14,COc1ccc2c(c1)CCc1c(C(=O)N3CCc4ccccc4C3)noc1-2,40.4% (active)
15,Cc1nc2ccccc2c(=O)n1CCCn1ccnc1,2.21%
16,COc1cc(OC)c(NC(=O)c2ccc(Br)o2)cc1Cl,6.31%
17,CNS(=O)(=O)c1cnccc1N1CCN(c2cccc(C)c2)CC1,-3.21%
18,COC(=O)c1c(NC(=O)c2cccs2)sc2c1CCCC2,3.23%
19,COc1ccc(-c2cc(C(F)(F)F)nc(NCc3cccnc3)n2)cc1,10.4%
20,CC1(C)Cc2c(sc3nc(SCC(=O)NCc4ccccc4)n(-c4ccccc4)c(=O)c23)CS1,8.61%
21,c1ccc(-c2[nH]ncc2-c2nc3ccccc3[nH]2)cc1,11%

row,Structure (SMILES),inhibition
1,O=[N+]([O-])c1ccc(Oc2ccc(F)cc2Br)c2ccncc12,54.4% (active)
2,CCCn1nc2cc(C(=O)NCc3ccccc3)ccc2c1OCC,2.26%
3,CCCCC(=O)Nc1nc(C)c(-c2csc(Nc3ccc(Cl)cc3)n2)s1,32.9% (active)
4,COc1ccc(NC(=O)Nc2ccc3nsnc3c2)cc1,-0.7%
5,CCOc1ccc(-c2c(C)n([O-])c3c([n+]2=O)CCCC3)cc1,0.66%
6,Cc1ccc(C2(C(F)(F)F)N=C3Sc4cc(C)cc(C)c4N3C(=O)N2)cc1 (configuration not stated),90.2% (active)
7,CC(=O)OCc1cc2cc(C)ccc2[nH]c1=O,5.81%
8,CC(C)c1ccc(NC(=O)CCN2C(=O)c3ccc([N+](=O)[O-])cc3C2=O)cc1,-0.5%
9,Cc1ccc(SCC(=O)Nc2ncc(C)s2)cc1,-7.09%
10,COC(=O)C1CCN(CC(N)=O)CC1,0%
11,O=C1C2C3C=CC(C4CC34)C2C(=O)N1/N=C/c1ccc(-c2ccccc2[N+](=O)[O-])o1 (configuration not stated),3.37%
12,Cc1nonc1NC(=O)c1ccccc1Br,-12.3%
13,CC(NC(=O)CSc1nc2c(cc1C#N)CN(C)CC2)c1ccccc1 (configuration not stated),60.2% (active)
14,Cc1nc2ccc(NC(=O)C(F)(F)F)cc2o1,-13.7%
15,Cc1cc2cc3c(cc2nc1SCC(=O)Nc1c(C)cccc1C)CCC3,-0.36%
16,COc1ccc(NC(=O)Nc2ccc3nc(C)c(C)nc3c2)cc1,-7.69%
17,Clc1ccc(C2CC(c3cccs3)n3ncnc3N2)cc1Cl (configuration not stated),1.99%
18,Fc1ccc(-n2c(Cc3ccccc3)nnc2SCc2nc(-c3ccc(Cl)cc3)no2)cc1,-6.61%
19,FC(F)(F)COc1nc(N2CCCCC2)nc(N2CCNCC2)n1,33.5% (active)
20,O=C(CCS(=O)(=O)c1cccc2nsnc12)N1CCN(c2ccccc2F)CC1,6.04%
21,Cn1nc([N+](=O)[O-])nc1Sc1ccc(C(C)(C)C)cc1,0.31%

row,Structure (SMILES),inhibition
1,COC(=O)c1ccccc1OCC(=O)N1CCN(c2ccc(Cl)cc2)CC1,5.12%
2,Cc1nc2cc(NC(=O)CSc3nc4c(C)cccc4cc3C#N)ccc2s1,-0.17%
3,CCc1c(-c2ccccc2)nc(N)c(C#N)c1-c1cccs1,2.36%
4,OC(COc1cccc(OCC(O)CN2CCCC2)c1)CN1CCCC1 (configuration not stated),-2.18%
5,CCN1CCN(c2c(Cl)cccc2NC(=O)c2ccc(Br)o2)CC1,30.4% (active)
6,Cc1ccc(C(=O)c2c(NC(=O)c3ccncc3)sc3c2CCCC3)cc1,97.2% (active)
7,CC12c3ccccc3C(c3ccccc31)C1C(=O)N(Cc3cccnc3)C(=O)C12 (configuration not stated),2.75%
8,Cc1ccc(C(=O)c2c(NC(=O)c3ccccc3)sc(C)c2C)cc1,0%
9,Cc1n[nH]c(=O)n1-c1ccc(Oc2ccccc2)cc1,-19.2%
10,CC1(C)CCCC2=C1CC1C(=O)N(c3ccccc3)C(=O)C1C2 (configuration not stated),-1.13%
11,O=C(C1CCN(S(=O)(=O)c2cccs2)CC1)N1CCCCCC1,34.1% (active)
12,COC(=O)C(C(=O)Nc1cccc(C)n1)C1CCCCCC1 (configuration not stated),-2.06%
13,COc1cc(SC)ccc1C(=O)NCCOc1ccccc1Cl,4.48%
14,CC(CNC(=O)c1ccc(Br)o1)NC(=O)c1ccc(Br)o1 (configuration not stated),36.5% (active)
15,O=c1c2ccccc2oc2nc(C3CCCCC3)n(Cc3ccco3)c(=O)c12,68.9% (active)
16,Cn1c(Cn2nnc3ccccc32)nnc1SCC(=O)c1ccccc1F,11.5%
17,O=C(Nc1ccccc1)c1nnsc1S(=O)(=O)c1ccc(Cl)cc1,76.3% (active)
18,CCOC(=O)N1CCN(c2c(NCCCN3CCCC(C)C3)c(=O)c2=O)CC1 (configuration not stated),7.09%
19,O=S(=O)(c1cnccc1N1CCN(/N=C/c2ccc(Br)cc2)CC1)N1CCCCC1,49.6% (active)
20,CC(=O)Nc1cc(C(=O)O)ccc1S(=O)(=O)c1ccc(Cl)cc1,-1.65%
